# Reference: PubChem BioAssay (Tox21)
# Records with an inconclusive call do not appear. Entries that show only a call come without a potency. Active and inactive are the calls of the source. Unless noted, calls come from the whole dose curve. Square brackets hold non-standard residues; d marks the D form. Peptide text beside a SMILES is read from it. pGlu = O=C1CC[C@@H](C(=O)O)N1
# Tests used:
# [1] = target: 5-hydroxytryptamine receptor 2A (Homo sapiens) (UniProt P28223); assay: 5-hydroxytryptamine receptor 2A (HTR2A) small molecule antagonists, cell-based qHTS assay (AID 1963586); note: nearly all actives have a fitted effect of over 45% in size
# Chain of 5-hydroxytryptamine receptor 2A (Homo sapiens) (P28223 whole entry, looked up): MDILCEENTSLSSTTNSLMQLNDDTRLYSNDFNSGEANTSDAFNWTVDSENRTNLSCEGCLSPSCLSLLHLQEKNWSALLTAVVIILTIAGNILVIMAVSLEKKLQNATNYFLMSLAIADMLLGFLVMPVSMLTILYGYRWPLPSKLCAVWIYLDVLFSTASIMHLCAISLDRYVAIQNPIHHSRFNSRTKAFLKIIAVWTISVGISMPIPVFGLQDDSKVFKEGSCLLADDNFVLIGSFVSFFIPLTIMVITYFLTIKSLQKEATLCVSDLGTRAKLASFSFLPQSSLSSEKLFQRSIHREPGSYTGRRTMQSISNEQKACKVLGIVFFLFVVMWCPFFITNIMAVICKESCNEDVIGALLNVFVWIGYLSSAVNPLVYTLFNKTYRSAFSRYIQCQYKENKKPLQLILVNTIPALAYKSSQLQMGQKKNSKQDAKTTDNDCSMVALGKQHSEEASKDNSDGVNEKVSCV
# In short: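 CHO cells stably expressing human HTR2A were plated for 18 h at 37 C, then loaded with calcium dye for 1 h. Compounds were preincubated 5 min at room temperature before DOI (4 nM solution) was added. Kinetic fluorescence was read for 3 min.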
# [2] = target: 5-hydroxytryptamine receptor 2A (Homo sapiens) (UniProt P28223); assay: 5-hydroxytryptamine receptor 2A (HTR2A) small molecule agonists, cell-based qHTS assay (AID 1963587); note: nearly all actives have a fitted effect of over 30% in size; note: potency is the fitted concentration of half-maximal effect
# In short: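 Kinetic calcium-flux fluorescence (2 min, 1 sec intervals) after compound addition in agonist mode. HTR2A-CHO cells were cultured 18 h, then dye-loaded 1 h at 37 C.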
# [3] = target: Muscarinic acetylcholine receptor M1 (Homo sapiens) (UniProt P11229); assay: Cholinergic receptor muscarinic 1 (CHRM1) small molecule antagonists, cell-based qHTS assay (AID 1963588); note: nearly all actives have a fitted effect of over 40% in size
# Chain of Muscarinic acetylcholine receptor M1 (Homo sapiens) (P11229 whole entry, looked up): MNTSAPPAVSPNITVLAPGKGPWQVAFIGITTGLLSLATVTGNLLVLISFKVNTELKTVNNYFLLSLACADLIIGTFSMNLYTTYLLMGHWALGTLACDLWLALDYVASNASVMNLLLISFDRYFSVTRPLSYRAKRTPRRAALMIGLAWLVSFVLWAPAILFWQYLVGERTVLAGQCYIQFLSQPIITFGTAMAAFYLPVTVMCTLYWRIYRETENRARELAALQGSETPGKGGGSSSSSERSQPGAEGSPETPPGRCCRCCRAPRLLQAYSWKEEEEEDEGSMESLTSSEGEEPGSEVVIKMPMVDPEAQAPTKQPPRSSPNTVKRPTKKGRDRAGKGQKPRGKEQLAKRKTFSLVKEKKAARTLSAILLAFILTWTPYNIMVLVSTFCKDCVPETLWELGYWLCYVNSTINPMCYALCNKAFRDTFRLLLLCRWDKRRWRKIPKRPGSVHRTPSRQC
# In short: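 Compounds were tested at 15 concentrations in three independent runs. Dye-loaded CHRM1-CHO cells were exposed 5 min at room temperature before stimulation by acetylcholine added at 50nM. Intracellular calcium was read kinetically on FDSS for 3 min.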
# [4] = target: Muscarinic acetylcholine receptor M1 (Homo sapiens) (UniProt P11229); assay: Cholinergic receptor muscarinic 1 (CHRM1) small molecule agonists, cell-based qHTS assay (AID 1963589); note: nearly all actives have a fitted effect of over 35% in size
# In short: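 Fluorescent calcium dye reports M1 activation in stably transfected CHO cells. Compounds, 15 concentrations, added after 1 h dye loading at 37 C; kinetic reading at 1 sec intervals.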
# [5] = target: Beta-2 adrenergic receptor (Homo sapiens) (UniProt P07550); assay: Adrenergic beta2 receptor (ADRB2) small molecule antagonists, cell-based qHTS assay (AID 1963592); note: series mostly up to about 92 µM; nearly all actives have a fitted effect of over 50% in size
# Chain of Beta-2 adrenergic receptor (Homo sapiens) (P07550 whole entry, looked up): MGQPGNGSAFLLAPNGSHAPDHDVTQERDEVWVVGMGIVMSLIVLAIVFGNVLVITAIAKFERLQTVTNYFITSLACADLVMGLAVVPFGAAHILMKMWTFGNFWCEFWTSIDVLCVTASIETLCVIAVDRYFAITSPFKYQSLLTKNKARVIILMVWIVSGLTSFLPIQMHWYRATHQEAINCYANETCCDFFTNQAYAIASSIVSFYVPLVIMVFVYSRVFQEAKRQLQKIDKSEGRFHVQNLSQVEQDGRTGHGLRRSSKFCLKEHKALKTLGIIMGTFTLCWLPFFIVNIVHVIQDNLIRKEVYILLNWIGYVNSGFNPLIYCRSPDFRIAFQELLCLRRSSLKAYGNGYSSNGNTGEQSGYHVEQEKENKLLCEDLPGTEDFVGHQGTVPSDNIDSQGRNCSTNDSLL
# In short: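 Assay format: CHO-ADRB2 cells, 18-20hr seeding at 37C/5% CO2, then compound plus 1nM isoproterenol agonist mix for 0.5hr RT. Homogeneous time-resolved fluorescence cAMP detection after 1hr, expressed as 665/615 nm ratio.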
# [6] = target: D(2) dopamine receptor (Homo sapiens) (UniProt P14416); assay: Dopamine D2 receptor (DRD2) small molecule agonists, cell-based qHTS assay (AID 1963594); note: nearly all actives have a fitted effect of over 35% in size
# Chain of D(2) dopamine receptor (Homo sapiens) (P14416 whole entry, looked up): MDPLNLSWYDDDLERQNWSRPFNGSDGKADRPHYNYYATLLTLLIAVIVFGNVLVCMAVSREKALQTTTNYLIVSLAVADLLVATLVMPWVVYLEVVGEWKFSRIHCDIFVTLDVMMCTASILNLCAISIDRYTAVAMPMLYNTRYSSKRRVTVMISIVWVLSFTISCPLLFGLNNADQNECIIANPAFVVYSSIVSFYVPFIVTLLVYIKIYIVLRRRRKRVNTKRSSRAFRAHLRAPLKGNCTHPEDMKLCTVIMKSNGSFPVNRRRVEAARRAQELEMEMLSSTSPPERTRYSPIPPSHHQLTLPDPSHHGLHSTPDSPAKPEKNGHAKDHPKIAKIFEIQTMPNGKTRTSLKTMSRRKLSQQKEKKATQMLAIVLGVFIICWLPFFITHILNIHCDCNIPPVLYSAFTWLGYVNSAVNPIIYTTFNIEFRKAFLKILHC
# In short: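 cAMP accumulation in DRD2-HEK293 cells measured by HTRF after 1 h detection; compounds added 10 min before NKH477 (200nM […]) forskolin-analogue stimulation, 30 min at room temperature, with Ro20-1724 present at 0.1 mM final.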
# [7] = target: D(2) dopamine receptor (Homo sapiens) (UniProt P14416); assay: Dopamine D2 receptor (DRD2) small molecule antagonists, cell-based qHTS assay (AID 1963595; active = well fitted inhibition curve with a large enough effect in the signal ratio in the repeat runs, with a control signal flat; the % refers to the signal ratio)
# In short: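 Antagonist mode in DRD2-HEK293 cells: after compound addition with 0.1 mM Ro20-1724, cells received quinpirole (12 nM) and NKH477 (200 nM) for 30 min at room temperature; HTRF cAMP read after 1 h detection.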
# [8] = p53 small molecule agonists, cell-based qHTS assay with human liver microsomes (AID 1963577);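 note: p53 response element beta-lactamase reporter cells with liver microsomes plus NADPH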
# In short: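 With metabolic activation: human liver microsomes (0.5 mg/mL final) plus NADPH (0.5 mg/mL final) added alongside compounds to p53RE-bla cells; 16 h 37 C exposure; beta-lactamase read by LiveBLAzer fluorescence.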
# [9] = p53 small molecule agonists, cell-based qHTS assay with rat liver microsomes (AID 1963578)
# In short: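 Metabolic activation by rat liver microsomes and NADPH, each 0.5 mg/mL final, added right after compounds to p53RE-bla reporter cells (4,000/well, plated 5 h earlier). 16 h at 37 C, then LiveBLAzer substrate for 2 h at room temperature in the dark; fluorescence read-out.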
# [10] = p53 small molecule agonists, cell-based qHTS assay with human liver microsomes: qHTS cell viability counter screen (AID 1963579); note: nearly all actives have a fitted effect of over 45% in size
# In short: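 Metabolic activation used human liver microsomes and NADPH, both 0.5 mg/mL final, over 16 hours at 37 C on p53RE-bla cells (4,000/well). Cytotoxicity measured by CellTiter-Glo luminescence, 30 min at room temperature.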
# [11] = p53 small molecule agonists, cell-based qHTS assay with rat liver microsomes: qHTS cell viability counter screen (AID 1963580); note: nearly all actives have a fitted effect of over 45% in size; note: potency is the fitted concentration of half-maximal effect
# In short: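 Rat liver microsome (0.5 mg/mL final) and NADPH (0.5 mg/mL final) co-incubation with compounds for 16 h at 37 C on HCT-116 p53RE-bla cells; cytotoxicity taken from intracellular ATP luminescence.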
# [12] = target: Gonadotropin-releasing hormone receptor (Homo sapiens) (UniProt P30968); assay: Human gonadotropin-releasing hormone receptor (GnRHR) small molecule agonists, calcium flux assay in GnRHR-HEK293 cells (AID 1920063); note: nearly all actives have a fitted effect of over 35% in size
# Chain of Gonadotropin-releasing hormone receptor (Homo sapiens) (P30968 whole entry, looked up): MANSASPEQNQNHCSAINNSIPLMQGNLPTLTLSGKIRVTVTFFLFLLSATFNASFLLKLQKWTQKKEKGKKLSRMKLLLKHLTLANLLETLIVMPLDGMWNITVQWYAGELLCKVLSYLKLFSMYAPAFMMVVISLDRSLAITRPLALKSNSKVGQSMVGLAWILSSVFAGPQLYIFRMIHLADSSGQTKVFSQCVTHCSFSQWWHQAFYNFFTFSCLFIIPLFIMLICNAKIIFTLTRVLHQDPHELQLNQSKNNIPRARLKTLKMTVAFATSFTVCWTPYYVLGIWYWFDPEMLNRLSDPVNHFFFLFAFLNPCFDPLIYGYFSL
# In short: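 Intracellular calcium rise is the read-out: engineered human GnRHR HEK293 cells, dye-loaded, are exposed to DMSO-dissolved compounds and fluorescence at Ex/Em 480/540 is tracked for 3 min.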
# [13] = G protein-coupled receptor (GPCR) small molecule agonists, calcium flux assay: HEK293 wild type cell line counter screen (AID 1920065)
# In short: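 Fluorescence intensity signals activation. After overnight (18 h) culture and a 1 h calcium dye load at 37 C, compounds are added by pin tool and the plate read at 480/540 nm for 3 min in 1 s steps.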
# [14] = p53 small molecule agonists, cell-based qHTS assay: qHTS cell viability counter screen (AID 1963581); note: nearly all actives have a fitted effect of over 45% in size
# In short: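 Luminescence from CellTiter-Glo, reflecting ATP content, serves as the cytotoxicity measure; it is taken after the 2 h reporter substrate step in HCT-116 p53RE-bla cells dosed for 16 h at 37 C.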
# [15] = p53 small molecule agonists, cell-based qHTS assay (AID 1963582; active = well fitted activation curve with a large enough effect in the signal ratio in the repeat runs, not every such curve was filed as active; the % refers to the signal ratio)
# In short: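 After plating, p53RE-bla cells sat 5 h in the incubator; compounds or DMSO vehicle were pinned in; a 16 h incubation at 37 C followed; FRET substrate was added and, 2 h later at RT, fluorescence was measured.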
# [16] = target: KiSS-1 receptor (Homo sapiens) (UniProt Q969F8); assay: Human kisspeptin (KISS1R) small molecule agonists, calcium flux assay in KISS1R-HEK293 cells (AID 1920064; active = well fitted activation curve with a large enough effect in the repeat runs)
# Chain of KiSS-1 receptor (Homo sapiens) (Q969F8 whole entry, looked up): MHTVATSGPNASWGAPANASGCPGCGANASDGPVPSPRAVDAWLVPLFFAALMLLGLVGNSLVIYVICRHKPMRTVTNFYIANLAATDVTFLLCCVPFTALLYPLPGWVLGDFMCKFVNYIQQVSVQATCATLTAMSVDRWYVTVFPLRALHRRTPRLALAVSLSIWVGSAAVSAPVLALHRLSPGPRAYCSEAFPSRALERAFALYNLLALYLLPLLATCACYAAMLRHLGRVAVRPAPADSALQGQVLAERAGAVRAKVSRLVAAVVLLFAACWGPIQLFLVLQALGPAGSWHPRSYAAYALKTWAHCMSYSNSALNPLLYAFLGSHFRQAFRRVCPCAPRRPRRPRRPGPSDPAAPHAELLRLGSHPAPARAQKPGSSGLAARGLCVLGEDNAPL
# In short: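 Concentration-response testing used 15 concentrations in triplicate on human KISS1R-expressing HEK293 cells. Calcium-dependent fluorescence (Ex/Em 480/540) was followed kinetically for 3 min after compound transfer.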
# [17] = cAMP Responsive Elements (CRE) small molecule agonists, cell-based qHTS assay (AID 1963590)
# In short: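 Compound exposure lasted 3 h at 37 C/5% CO2 in CRE-bla HEK 293T cells grown in assay medium with 10% dialyzed FBS and 25 mM HEPES. Reporter signal came from LiveBLAzer B/G FRET substrate, 2 h, room temperature.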
# [18] = cAMP Responsive Elements (CRE) small molecule antagonists, cell-based qHTS assay (AID 1963591; active = well fitted inhibition curve with a large enough effect in the signal ratio in the repeat runs, not every such curve was filed as active; the % refers to the signal ratio)
# In short: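 Stimulation used NKH477 at a final 0.25 uM for 3 h in compound-treated CRE-bla HEK293T cells, seeded 18 h beforehand. Reporter activity was measured with LiveBLAzer B/G FRET substrate after 2 h at room temperature.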
# [19] = target: Beta-2 adrenergic receptor (Homo sapiens) (UniProt P07550); assay: Adrenergic beta2 receptor (ADRB2) small molecule agonists, cell-based qHTS assay (AID 1963593);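 note: CHO cells stably overexpressing human ADRB2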
# In short: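 CHO cells stably over-expressing ADRB2 were plated overnight at 37C, then dosed with compounds plus a stimulation mix containing 100uM IBMX and 25uM Ro-20-1724 for 0.5hr at room temperature. cAMP was measured by HTRF competition, 1hr.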
smiles,measurement,setting,value
CC(C)(C)c1ccc(O)cc1,Potency,[1],inactive
same,Potency,[2],inactive
same,Potency,[3],inactive
same,Potency,[4],inactive
same,Potency,[5],inactive
same,Potency,[6],inactive
same,Potency,[7],inactive
O=C(O)/C=C/C(=O)O,Potency,[8],inactive
same,Potency,[9],inactive
same,Potency,[10],inactive
same,Potency,[11],inactive
O=C(O)/C=C\C(=O)O,Potency,[8],inactive
same,Potency,[9],inactive
same,Potency,[10],inactive
same,Potency,[11],inactive
CCOP(=S)(OCC)Oc1cc(Cl)c(Br)cc1Cl,Potency,[12],inactive
same,Potency,[13],inactive
same,Potency,[11],inactive
same,Potency,[14],inactive
same,Potency,[1],inactive
same,Potency,[2],inactive
same,Potency,[3],inactive
same,Potency,[4],inactive
same,Potency,[5],inactive
same,Potency,[6],inactive
same,Potency,[7],inactive
c1ccccc1,Potency,[8],inactive
same,Potency,[9],inactive
same,Potency,[10],inactive
same,Potency,[14],inactive
same,Potency,[15],inactive
ClC1=C(Cl)[C@]2(Cl)[C@H]3[C@H]([C@@H]4C=C[C@H]3C4)[C@@]1(Cl)C2(Cl)Cl,Potency,[12],inactive
same,Potency,[16],inactive
same,Potency,[8],inactive
same,Potency,[9],inactive
same,Potency,[10],inactive
same,Potency,[11],inactive
same,Potency,[14],inactive
same,Potency,[15],inactive
same,Potency,[1],inactive
same,Potency,[2],inactive
same,Potency,[4],inactive
same,Potency,[17],inactive
same,Potency,[18],inactive
same,Potency,[5],inactive
same,Potency,[6],inactive
same,Potency,[7],inactive
O=[N+]([O-])c1ccc(O)c([N+](=O)[O-])c1,Potency,[12],inactive
same,Potency,[13],inactive
same,Potency,[8],inactive
same,Potency,[9],inactive
same,Potency,[10],inactive
same,Potency,[11],inactive
same,Potency,[14],inactive
same,Potency,[15],inactive
same,Potency,[1],inactive
same,Potency,[2],inactive
same,Potency,[3],inactive
same,Potency,[4],inactive
same,Potency,[5],inactive
same,Potency,[6],inactive
same,Potency,[7],inactive
ClC1=C(Cl)[C@]2(Cl)[C@@H]3[C@H]4C[C@H]([C@@H]5O[C@H]45)[C@@H]3[C@@]1(Cl)C2(Cl)Cl,Potency,[12],inactive
same,Potency,[16],inactive
same,Potency,[8],inactive
same,Potency,[9],inactive
same,Potency,[10],inactive
same,Potency,[11],inactive
same,Potency,[14],inactive
same,Potency,[15],inactive
same,Potency,[6],inactive
same,Potency,[7],inactive
CCC1(c2cnc[nH]2)Cc2ccccc2C1,Potency,[8],inactive
same,Potency,[9],inactive
same,Potency,[10],inactive
same,Potency,[11],inactive
same,Potency,[14],inactive
same,Potency,[15],inactive
CN(C)CCCCCCN(C)C,Potency,[9],inactive
same,Potency,[10],inactive
same,Potency,[11],inactive
same,Potency,[14],inactive
same,Potency,[15],inactive
CCNC(=O)[C@@H]1CCCN1C(=O)[C@H](CCCN=C(N)N)NC(=O)[C@H](CC(C)C)NC(=O)CNC(=O)[C@H](Cc1ccc(O)cc1)NC(=O)[C@H](CO)NC(=O)[C@H](Cc1c[nH]c2ccccc12)NC(=O)[C@H](Cc1cnc[nH]1)NC(=O)[C@@H]1CCC(=O)N1 ([pGlu]HWSYGLRP-NHEt),Potency,[1],inactive
same,Potency,[2],inactive
same,Potency,[3],inactive
C#C[C@]1(O)CC[C@H]2[C@@H]3CCC4=CC(=O)CCC4=C3C=C[C@@]21CC,Potency,[12],inactive
same,Potency,[13],inactive
same,Potency,[10],inactive
same,Potency,[2],inactive
same,Potency,[3],inactive
same,Potency,[6],inactive
same,Potency,[7],inactive
CC(=O)[O-].CC(=O)[O-].CC(=O)[O-].[Cr+3],Potency,[12],inactive
same,Potency,[13],inactive
same,Potency,[10],inactive
same,Potency,[14],inactive
same,Potency,[1],inactive
same,Potency,[4],inactive
same,Potency,[18],inactive
same,Potency,[5],inactive
same,Potency,[6],inactive
same,Potency,[7],inactive
CCCN(CCCl)c1c([N+](=O)[O-])cc(C(F)(F)F)cc1[N+](=O)[O-],Potency,[16],inactive
same,Potency,[13],inactive
same,Potency,[8],inactive
same,Potency,[10],inactive
same,Potency,[14],inactive
same,Potency,[15],inactive
same,Potency,[1],inactive
same,Potency,[2],inactive
same,Potency,[4],inactive
same,Potency,[17],inactive
same,Potency,[18],inactive
same,Potency,[5],inactive
same,Potency,[6],inactive
same,Potency,[7],inactive
O=[Se]=O,Potency,[12],inactive
same,Potency,[16],inactive
same,Potency,[8],inactive
same,Potency,[9],inactive
same,Potency,[11],inactive
same,Potency,[14],inactive
same,Potency,[1],inactive
same,Potency,[2],inactive
same,Potency,[3],inactive
same,Potency,[4],inactive
same,Potency,[18],inactive
same,Potency,[5],inactive
same,Potency,[6],inactive
same,Potency,[7],inactive
S=C(SSC(=S)N1CCCCC1)N1CCCCC1,Potency,[12],inactive
same,Potency,[16],inactive
same,Potency,[8],inactive
same,Potency,[9],inactive
same,Potency,[10],inactive
same,Potency,[15],inactive
same,Potency,[1],inactive
same,Potency,[2],10.7 µM (active)
same,Potency,[3],inactive
same,Potency,[4],inactive
same,Potency,[17],inactive
same,Potency,[5],inactive
same,Potency,[19],inactive
same,Potency,[6],inactive
same,Potency,[7],inactive
COc1nn(CSP(=S)(OC)OC)c(=O)s1,Potency,[12],inactive
same,Potency,[13],inactive
same,Potency,[1],inactive
same,Potency,[2],inactive
same,Potency,[4],inactive
same,Potency,[5],inactive
N=C(N)[Se],Potency,[12],inactive
same,Potency,[16],inactive
same,Potency,[8],inactive
same,Potency,[9],inactive
same,Potency,[10],inactive
same,Potency,[11],inactive
same,Potency,[14],inactive
same,Potency,[3],inactive
same,Potency,[4],inactive
same,Potency,[17],inactive
same,Potency,[18],inactive
same,Potency,[5],inactive
same,Potency,[19],inactive
same,Potency,[6],inactive
COCCOCCO,Potency,[16],inactive
same,Potency,[13],inactive
same,Potency,[11],1.62 µM (active)
same,Potency,[2],inactive
same,Potency,[3],inactive
same,Potency,[18],inactive
same,Potency,[5],inactive
O=S(=O)(O)c1cc(O)ccc1O,Potency,[10],inactive
same,Potency,[14],inactive
NC(=O)CC[C@@H]1NC(=O)[C@H](Cc2ccccc2)NC(=O)[C@H](Cc2ccc(O)cc2)NC(=O)CCSSC[C@@H](C(=O)N2CCC[C@H]2C(=O)N[C@@H](CCCN=C(N)N)C(=O)NCC(N)=O)NC(=O)[C@H](CC(N)=O)NC1=O,Potency,[2],inactive
same,Potency,[3],inactive
same,Potency,[4],inactive
